Experiment [1] deals with Thyrotropin-releasing hormone receptor (Homo sapiens) (UniProt P34981). Kind of experiment: qHTS assay to identify small molecule agonists of the thyrotropin-releasing hormone receptor (TRHR) signaling pathway (AID 1346891; calls by dose curve;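 note: HEK293 cells expressing TRHR with calcium dye readout; series mostly up to about 58 µM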). Put shortly:
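Cells: TRHR-Hek293, seeded and incubated 18 h. Dye loading: 2 h at 37 °C. Compound added from DMSO stock by pin tool. Read-out: kinetic calcium fluorescence over 3 min.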

Experiment [2] is described as follows: Caspase-3/7 induction in HepG2 cells by small molecules, qHTS assay (AID 1346978). Note: nearly all actives have a fitted effect of over 15% in size. Note: potency is the fitted concentration of half-maximal effect. The method, boiled down: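 Wild-type HepG2 cells, 2,000/well, settled 5 hr at 37 C and 5% CO2, then compound-treated for 17 hr; caspase-3/7 activity read by luminescent Caspase-Glo 3/7 after 30 min at room temperature.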
For orientation: qHTS replaces the single test concentration by a dilution series.

Experiment [3] in a line: Caspase-3/7 induction in CHO-K1 cells by small molecules, qHTS assay (AID 1346980). Note: nearly all actives have a fitted effect of over 15% in size. Put shortly:
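Wild-type CHO-K1 cells exposed to compounds for 17hr at 37 C, 5% CO2. Caspase-3/7 activity then measured by Caspase-Glo 3/7 luminescence after 30min at room temperature.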

The nature of experiment [4]: Caspase-3/7 induction in HepG2 cells by small molecules, qHTS cell viability counter screen (AID 1346981). Note: nearly all actives have a fitted effect of over 30% in size. Note: potency is the fitted concentration of half-maximal effect. The method, boiled down: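 HepG2, WT, 2,000 cells/well; 5 hr pre-incubation 37 C/5% CO2; compound pin-transferred from DMSO; 16 hr exposure; CellTiter-Fluor, 1 hr; fluorescence read.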
Experiment [5] deals with Nuclear receptor subfamily 1 group I member 2 (Homo sapiens) (UniProt O75469). Kind of experiment: Human pregnane X receptor (PXR) small molecule agonists, qHTS assay (AID 1346982). Note: nearly all actives have a fitted effect of over 35% in size. Note: potency is the fitted concentration of half-maximal effect. The method, boiled down:
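Luciferase signal from ONE-Glo (30 min, room temperature) measured activation of hPXR-driven CYP3A4 reporter expression in PXR-Luc HepG2 cells treated with compounds for 24 hr at 37 C.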

For experiment [6], the target named is Nuclear receptor subfamily 1 group I member 2 (Rattus norvegicus) (UniProt Q9R1A7). Kind of experiment: Rat pregnane X receptor (rPXR) activation by small molecules, qHTS assay (AID 1346983). Note: nearly all actives have a fitted effect of over 20% in size. As to conditions: rPXR luciferase reporter cells, One-Glo luminescence, 24 h; stronger effect = higher value. The method, boiled down:
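Cell-based rPXR activation assay: rPXR cells, 2,000 per well, rested 5hr at 37 C, then exposed to compounds in DMSO for 24 hr at 37 C. Luciferase activity read by One-Glo luminescence after 30 min at room temperature.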

In experiment [7] the target is Nuclear receptor subfamily 1 group I member 2 (Homo sapiens) (UniProt O75469). Kind of experiment: CYP3A4 induction through human pregnane X receptor (PXR) by small molecules, qHTS assay (AID 1346984). Note: nearly all actives have a fitted effect of over 40% in size. The method, boiled down: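 Luminescence readout: luciferase signal after One-Glo (30 min, room temperature), following 3 h at 37C with 3uM final Luciferin-IPA P450 substrate. Cells were DPX-2 (HepG2, PXR/CYP3A4-luc co-transfected) dosed for 24 h.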

Experiment [8] shares this target. As to the kind of experiment: Human pregnane X receptor (PXR) activation by small molecules, qHTS assay (AID 1346985). Note: nearly all actives have a fitted effect of over 40% in size. The method, boiled down: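 DPX-2 cells (HepG2 co-transfected with a PXR response element and a CYP3A4-promoter luciferase construct) were seeded at 2,000 per well, rested 5 hr at 37C, then exposed to DMSO-dissolved compounds for 24 hr. Activation was read as luciferase luminescence.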

Experiment [9] can be described thus: Human pregnane X receptor (PXR) small molecule agonists, qHTS cell viability counter screen (AID 1346977). Note: nearly all actives have a fitted effect of over 50% in size. Put shortly:
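Cytotoxicity counter screen run in the same wells as the PXR luciferase assay, using PXR-Luc HepG2 cells in charcoal-stripped serum medium. Viability: CellTiter-Fluor fluorescence after 24hr compound treatment.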

Experiment [10] in a line: Caspase-3/7 induction in CHO-K1 cells by small molecules, qHTS cell viability counter screen (AID 1346979). Note: nearly all actives have a fitted effect of over 35% in size. Note: potency is the fitted concentration of half-maximal effect. The method, boiled down:
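Cytotoxicity counter screen run in parallel with the caspase-3/7 assay: CHO-K1 cells, 16hr compound treatment at 37C, then CellTiter-Fluor for 1hr before fluorescence reading.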

The structures appear in SMILES notation. Values joined by “and” are separate entries in the source; they are usually repeats but may differ in a detail not shown here. Identical values can stand only once. Inconclusive results are not listed. Some compounds were tested as several samples or in several runs, with calls that do not always agree. Active and inactive are the calls of the source. Unless noted, calls come from the whole dose curve; as a rule, active = well fitted curve in the direction sought with a large enough effect in the repeat runs; inconclusive = weak or mixed curves; inactive = no such curve, though single readings can be large; an effect the other way counts as inactive or inconclusive.

We go through 31 compounds from PubChem BioAssay (Tox21).
% is set by controls: 0 for no effect and ±100 for the full control effect.

Chain of Nuclear receptor subfamily 1 group I member 2 (Homo sapiens) (O75469 whole entry, looked up): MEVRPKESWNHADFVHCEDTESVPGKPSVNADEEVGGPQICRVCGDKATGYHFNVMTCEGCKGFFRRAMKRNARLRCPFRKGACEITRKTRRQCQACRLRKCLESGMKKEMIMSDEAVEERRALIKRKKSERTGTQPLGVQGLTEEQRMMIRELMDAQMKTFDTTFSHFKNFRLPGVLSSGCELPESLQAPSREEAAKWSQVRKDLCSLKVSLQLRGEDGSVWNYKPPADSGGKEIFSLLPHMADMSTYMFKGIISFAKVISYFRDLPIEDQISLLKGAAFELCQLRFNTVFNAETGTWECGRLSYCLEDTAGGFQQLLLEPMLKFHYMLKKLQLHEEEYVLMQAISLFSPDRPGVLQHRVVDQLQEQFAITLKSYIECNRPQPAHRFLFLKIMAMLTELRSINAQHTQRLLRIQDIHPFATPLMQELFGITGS
Chain of Nuclear receptor subfamily 1 group I member 2 (Rattus norvegicus) (Q9R1A7 whole entry, looked up): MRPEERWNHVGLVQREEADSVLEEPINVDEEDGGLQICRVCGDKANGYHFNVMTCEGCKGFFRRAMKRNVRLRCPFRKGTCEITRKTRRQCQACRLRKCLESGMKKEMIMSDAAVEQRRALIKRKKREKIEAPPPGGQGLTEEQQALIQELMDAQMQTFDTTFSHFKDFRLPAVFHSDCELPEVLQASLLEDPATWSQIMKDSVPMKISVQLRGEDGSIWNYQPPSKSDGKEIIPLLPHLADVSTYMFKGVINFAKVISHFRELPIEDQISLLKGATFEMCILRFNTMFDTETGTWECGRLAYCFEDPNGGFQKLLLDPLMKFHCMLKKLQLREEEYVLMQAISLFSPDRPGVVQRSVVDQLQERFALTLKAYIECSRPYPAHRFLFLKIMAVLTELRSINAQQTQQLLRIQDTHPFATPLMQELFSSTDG
Chain of Thyrotropin-releasing hormone receptor (Homo sapiens) (P34981 whole entry, looked up): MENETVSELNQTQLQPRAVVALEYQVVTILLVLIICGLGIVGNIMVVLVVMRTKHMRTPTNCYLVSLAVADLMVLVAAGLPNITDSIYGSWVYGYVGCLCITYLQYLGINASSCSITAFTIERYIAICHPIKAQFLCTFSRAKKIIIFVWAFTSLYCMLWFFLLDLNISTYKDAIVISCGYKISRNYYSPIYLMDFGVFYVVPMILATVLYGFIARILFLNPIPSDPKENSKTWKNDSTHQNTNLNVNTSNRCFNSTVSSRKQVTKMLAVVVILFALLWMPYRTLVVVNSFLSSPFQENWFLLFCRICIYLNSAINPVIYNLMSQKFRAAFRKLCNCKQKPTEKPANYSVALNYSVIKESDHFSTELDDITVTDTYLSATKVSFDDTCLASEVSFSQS

As to `CN(C)CCOC(=O)COc1ccc(Cl)cc1`, the compound was called inactive in experiment [1], in [3] and in experiment [8]. Also, the Potency result in experiment [2], in experiment [4], in experiment [5] and in [7] was “inactive” in each case. The max activation in experiment [6] was -3.66% (inactive).
For the compound `C=CCc1ccc(OC)c(OC)c1`, the Potency result in experiment [9], in [2], in experiment [10], in experiment [4] and in experiment [5] was “inactive” each time. The outcome in experiment [3] was inactive.
Take `c1ccc2c(c1)Cc1ccccc1-2`: the Potency result in [9], in experiment [2], in experiment [10], in [4] and in experiment [5] was “inactive” throughout. For the same compound, the compound was classed as inactive in [3].
On to `N#Cc1ccccc1`, for which the outcome in [1] and in experiment [3] was inactive. The Potency result in experiment [2], in experiment [10], in experiment [4] and in experiment [5] was “inactive” in each case.
In the case of `CCOC(=O)n1ccn(C)c1=S`, the Potency entry in experiment [9], in experiment [2], in experiment [10], in experiment [4], in experiment [5] and in experiment [7] was “inactive” each time. The call in experiment [3] and in experiment [8] was inactive. Besides, the max activation in experiment [6] was -4.98% (inactive).
As for `NC(=S)NNC(N)=S`, the compound was classed as inactive in [1] and in experiment [3]. For the same compound, the Potency entry in experiment [2], in experiment [10] and in experiment [5] was “inactive” in each case.
As for `CNC(=O)Oc1ccc2c(c1)[C@]1(C)CCN(C)[C@@H]1N2C`, the call in experiment [1], in [3] and in experiment [8] was inactive. Also, the Potency entry in experiment [2], in [10], in experiment [4], in experiment [5] and in experiment [7] was “inactive” in each case. Also, the max activation in [6] is -1.54% (inactive).
Take `CCO[Si](CCC#N)(OCC)OCC`: the result in experiment [1] and in [3] was inactive. Also, the Potency result in [2], in experiment [10], in experiment [4] and in [5] was “inactive” each time.
As to `CCOCC(=O)O`, the Potency entry in experiment [9], in experiment [2], in [10], in experiment [4] and in [5] was “inactive” each time. In addition, the result in experiment [3] was inactive.
`CC(C)c1cccc(C(C)C)c1`: the Potency entry in experiment [9], in [2], in experiment [10], in experiment [4] and in experiment [5] was “inactive” in each case. The compound was called inactive in experiment [3].
In the case of `O=C(O)c1ccccc1C(=O)O`, the Potency result in experiment [9], in experiment [2], in experiment [10], in experiment [4] and in [5] was “inactive” throughout. In experiment [3], the compound was classed as inactive.
Take `CNC(=S)N(C)C`: the Potency result in experiment [9], in experiment [2], in experiment [10] and in experiment [4] was “inactive” throughout. In addition, the compound was called inactive in [3]. Further, the Potency in experiment [5] was 61.7 µM (active) and inactive.
For `CC(C)CC(C)O` (stereo not given), the Potency entry in experiment [2], in experiment [10], in [4] and in experiment [5] was “inactive” in each case. In addition, the call in experiment [3] was inactive.
Turning to `C=CCCCCCCCCC(=O)O`, the result in [1], in experiment [3] and in experiment [8] was inactive. Moreover, the Potency result in experiment [2], in experiment [10], in experiment [4], in [5] and in [7] was “inactive” throughout. The max activation in [6] was -1.23% (inactive).
Regarding `C=C(C)[C@H]1CC=C(C)C(=O)C1`, the Potency result in [2], in experiment [10], in experiment [4] and in experiment [5] was “inactive” throughout. Besides, the result in experiment [3] was inactive.
Regarding `CCNc1ccccc1`, the Potency result in experiment [9], in experiment [2], in experiment [10], in experiment [4] and in experiment [5] was “inactive” each time. The outcome in [3] was inactive.
Turning to `Nc1ccc(Cl)c(N)c1`, the Potency result in experiment [9], in experiment [2], in experiment [10] and in [4] was “inactive” each time. For the same compound, in experiment [3], the call was inactive. Moreover, in experiment [5], the Potency is 61.3 µM (active).
Turning to `CN(C)c1ccc(O)c2c1C[C@H]1C[C@H]3[C@H](N(C)C)C(=O)C(C(N)=O)=C(O)[C@@]3(O)C(=O)C1=C2O`, the outcome in experiment [1], in experiment [3] and in experiment [8] was inactive. In addition, the Potency result in experiment [2], in experiment [5] and in experiment [7] was “inactive” throughout. The Potency is 68.6 µM (active) and 29.8 µM (active) in experiment [10]; 54.5 µM (active) and 29.8 µM (active) in experiment [4]. The max activation in experiment [6] is -2.35% (inactive).
In the case of `Brc1ccc(Br)c(Br)c1`, the Potency result in experiment [2], in [10], in experiment [4] and in [5] was “inactive” throughout. Besides, the compound was called inactive in experiment [3].
In the case of `COc1ccc(N)c(C)c1`, the Potency result in [9], in [2], in experiment [10], in [4] and in [5] was “inactive” each time. The compound was classed as inactive in experiment [3].
In the case of `CC1(C)NC(=O)NC1=O`, the call in [1] and in experiment [3] was inactive. Also, the Potency entry in [2], in experiment [10], in experiment [4] and in [5] was “inactive” each time.
`CC(C)(C#N)c1cc(Cn2cncn2)cc(C(C)(C)C#N)c1`: the Potency entry in experiment [9], in experiment [2], in [10] and in experiment [4] was “inactive” each time. Moreover, the compound was called inactive in [3]. Besides, the max activation in experiment [6] was 0.273% (inactive).
Turning to `CC(C)OC(=O)COc1ccc(Cl)cc1Cl`, the Potency entry in experiment [2], in experiment [10], in experiment [4] and in experiment [5] was “inactive” each time. For the same compound, the result in experiment [3] was inactive.
With `CC(=O)OCc1ccco1`, the Potency result in experiment [9] and in experiment [4] was “inactive” throughout. Also, the Potency is 60.8 µM (active) and inactive in experiment [2]; 15.3 µM (active) and inactive in experiment [10]; 60.8 µM (active) and inactive in experiment [5]. Moreover, the compound was called inactive in experiment [3].
Regarding `CC(C)=CCl`, the Potency entry in experiment [2], in experiment [10], in experiment [4] and in [5] was “inactive” each time. Moreover, the call in experiment [3] was inactive.
Regarding `COC(=O)c1cccnc1`, the Potency entry in experiment [2], in experiment [10], in experiment [4], in experiment [5] and in experiment [7] was “inactive” in each case. Besides, the call in [3] and in experiment [8] was inactive. Besides, the max activation in experiment [6] was -1.84% (inactive).
As to `O=c1[nH]cnc2[nH]ncc12`, the Potency entry in experiment [9], in [2], in experiment [10], in [4] and in experiment [5] was “inactive” each time. Besides, in experiment [3], the result was inactive.
As for `CC(C)(Oc1ccc(CCNC(=O)c2ccc(Cl)cc2)cc1)C(=O)O`, the outcome in experiment [1], in [3] and in experiment [8] was inactive. For the same compound, the Potency result in [2], in [10], in experiment [4], in [5] and in [7] was “inactive” in each case. Further, in [6], the max activation was -0.19% (inactive).
As for `O=C(OCC1CCC2OC2C1)C1CCC2OC2C1` (stereo not given), the Potency entry in experiment [2], in experiment [10], in experiment [4] and in experiment [5] was “inactive” in each case. Besides, in [3], the call was inactive.
Regarding `O=C(O)c1cc2ccccc2cc1O`, the Potency result in [9], in experiment [2], in [10] and in [4] was “inactive” throughout. In addition, the outcome in [3] was inactive. In addition, in experiment [5], the Potency was 54.1 µM (active).
For the compound `COc1ccc([N+](=O)[O-])cc1N`, the Potency result in experiment [2] and in [10] was “inactive” in each case. Also, in experiment [3], the result was inactive.
